Experimental data reported in PubChem BioAssay (EPA / NIEHS).
Records with an inconclusive call do not appear. Activity calls are given as the source filed them. The calls were made as follows, unless noted: active = hit-call score of the fitted dose curve at least 0.9, where 1 is the maximum; inconclusive = response in the unintended direction; inactive = score below 0.9.

Biological target: Nuclear receptor subfamily 1 group I member 3 (Homo sapiens) (UniProt Q14994)
Assay: ATG_CAR_TRANS: Attagene TRANS-FACTORIAL HepG2 Assay for human Constitutive Androstane Receptor (CAR) (AID 2282969);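 also: activators raise reporter mRNA above DMSO so AC50 marks induction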
Settings: HepG2 Attagene TRANS-FACTORIAL CAR reporter
Procedure, shortened: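 HepG2 cells transiently transfected with multiplexed GAL4-UAS reporter units expressing chimeric NR-Gal4 proteins; compound exposure 24 h. Reporter mRNA measured by RT-PCR, 6-FAM labelling, HpaI digestion and capillary electrophoresis; gain-of-signal fitted against DMSO baseline.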

Sequence of Nuclear receptor subfamily 1 group I member 3 (Homo sapiens) (Q14994 whole entry, looked up): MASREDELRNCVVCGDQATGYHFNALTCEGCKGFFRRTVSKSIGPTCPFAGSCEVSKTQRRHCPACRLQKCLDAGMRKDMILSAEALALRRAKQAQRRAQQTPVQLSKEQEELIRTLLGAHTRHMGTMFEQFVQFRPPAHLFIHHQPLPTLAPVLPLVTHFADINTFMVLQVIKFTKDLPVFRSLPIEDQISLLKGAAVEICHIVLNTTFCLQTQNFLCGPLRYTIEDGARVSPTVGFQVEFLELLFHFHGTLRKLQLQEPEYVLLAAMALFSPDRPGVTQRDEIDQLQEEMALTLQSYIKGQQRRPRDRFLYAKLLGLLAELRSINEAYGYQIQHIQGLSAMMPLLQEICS

Structure (SMILES)	outcome
CC(C)Oc1ccccc1O	inactive
CC1CC(OC(=O)c2ccccc2O)CC(C)(C)C1 (configuration not stated)	inactive
Clc1nc(C(Cl)(Cl)Cl)c(Cl)c(Cl)c1Cl	inactive
O=[N+]([O-])c1cc(C(F)(F)F)ccc1Cl	inactive
CN(CCOc1ccc(CC2SC(=O)NC2=O)cc1)c1ccccn1 (configuration not stated)	inactive
CCn1c2ccccc2c2cc(N)ccc21	inactive
COc1c(Cl)c(Cl)c(Cl)c(Cl)c1Cl	inactive
OCCCCCO	inactive
CCCCCOC(=O)CCC	inactive
O=C(Nc1ccccc1)c1cc([N+](=O)[O-])ccc1Cl	inactive
Cc1cc(C2(c3cc(C)c(O)cc3C)OS(=O)(=O)c3ccccc32)c(C)cc1O	inactive
OCc1cccnc1	inactive

Biological target: Estrogen receptor (Homo sapiens) (UniProt P03372)
Assay: ATG_ERa_TRANS: Attagene TRANS-FACTORIAL HepG2 Assay for human Estrogen Receptor alpha (ERa) (AID 2282970)
Settings: HepG2 Attagene TRANS ERa GAL4 reporter, mRNA
Procedure, shortened: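 HepG2 cells transiently transfected with multiplexed GAL4-UAS reporter units; ERa activity read via exogenous chimeric NR-Gal4 protein. After 24 hour compound exposure, reporter mRNA measured by RT-PCR with 6-FAM labelling and capillary electrophoresis; gain-of-signal fitted relative to DMSO.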

Sequence of Estrogen receptor (Homo sapiens) (P03372 whole entry, looked up): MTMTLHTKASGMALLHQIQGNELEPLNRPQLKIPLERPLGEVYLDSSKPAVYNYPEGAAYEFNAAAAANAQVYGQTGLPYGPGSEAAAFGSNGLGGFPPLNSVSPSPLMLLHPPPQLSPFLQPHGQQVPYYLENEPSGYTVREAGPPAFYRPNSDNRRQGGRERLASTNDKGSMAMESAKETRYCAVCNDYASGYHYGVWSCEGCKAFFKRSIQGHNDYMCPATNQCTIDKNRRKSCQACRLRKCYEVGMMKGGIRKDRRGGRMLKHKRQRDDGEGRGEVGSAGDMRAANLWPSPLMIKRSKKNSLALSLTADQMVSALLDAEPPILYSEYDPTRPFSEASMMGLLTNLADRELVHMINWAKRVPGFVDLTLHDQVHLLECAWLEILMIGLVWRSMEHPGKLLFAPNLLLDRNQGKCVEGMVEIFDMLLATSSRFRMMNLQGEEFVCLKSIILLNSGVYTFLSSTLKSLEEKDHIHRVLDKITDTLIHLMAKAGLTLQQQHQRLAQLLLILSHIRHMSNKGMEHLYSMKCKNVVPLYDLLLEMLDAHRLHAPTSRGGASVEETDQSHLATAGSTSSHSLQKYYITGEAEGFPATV

Structure (SMILES)	outcome	AC50
CC(C)Oc1ccccc1O	inactive	–
Clc1nc(C(Cl)(Cl)Cl)c(Cl)c(Cl)c1Cl	inactive	–
CN(CCOc1ccc(CC2SC(=O)NC2=O)cc1)c1ccccn1 (configuration not stated)	inactive	–
CCn1c2ccccc2c2cc(N)ccc21	inactive	–
OCCCCCO	–	76.1 µM (active)
O=C(Nc1ccccc1)c1cc([N+](=O)[O-])ccc1Cl	–	5.47 µM (active)
Cc1cc(C2(c3cc(C)c(O)cc3C)OS(=O)(=O)c3ccccc32)c(C)cc1O	–	4.2 µM (active)
OCc1cccnc1	inactive	–

Biological target: Steroid hormone receptor ERR1 (Homo sapiens) (UniProt P11474)
Assay: ATG_ERRa_TRANS: Attagene TRANS-FACTORIAL HepG2 Assay for human Estrogen-Related Receptor alpha (ERRa) (AID 2282971)
Settings: HepG2 Attagene TRANS reporter, ERRa transactivation
Procedure, shortened: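 HepG2 cells transiently transfected with multiplexed GAL4-UAS reporter units reading chimeric ERRa-Gal4 activity; 24 h compound exposure. Reporter mRNA measured by RT-PCR, 6-FAM labelling, HpaI digest and capillary electrophoresis; gain of signal fitted versus DMSO baseline.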

Sequence of Steroid hormone receptor ERR1 (Homo sapiens) (P11474 whole entry, looked up): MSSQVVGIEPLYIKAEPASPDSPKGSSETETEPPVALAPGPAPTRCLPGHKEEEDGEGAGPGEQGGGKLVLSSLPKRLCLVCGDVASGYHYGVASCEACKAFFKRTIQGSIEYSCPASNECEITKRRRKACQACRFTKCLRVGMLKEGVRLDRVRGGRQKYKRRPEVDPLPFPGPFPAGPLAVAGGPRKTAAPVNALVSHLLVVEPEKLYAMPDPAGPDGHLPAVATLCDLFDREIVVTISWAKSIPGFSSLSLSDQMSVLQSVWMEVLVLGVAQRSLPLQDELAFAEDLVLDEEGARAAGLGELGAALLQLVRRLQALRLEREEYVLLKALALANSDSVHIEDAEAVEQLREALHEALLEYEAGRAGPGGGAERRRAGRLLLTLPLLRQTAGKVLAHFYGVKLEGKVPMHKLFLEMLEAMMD

Structure (SMILES)	outcome
O=[N+]([O-])c1cc(C(F)(F)F)ccc1Cl	inactive
CCn1c2ccccc2c2cc(N)ccc21	inactive
CCCCCOC(=O)CCC	inactive

Biological target: X-box-binding protein 1 (Homo sapiens) (UniProt P17861)
Assay: ATG_Xbp1_CIS: Attagene CIS-FACTORIAL HepG2 Assay for human X-box Binding Protein 1 (XBP1) (AID 2282972; active = hit-call score of the fitted dose curve at least 0.9, where 1 is the maximum; inactive = score below 0.9)
Settings: HepG2 XBP1 cis-element reporter, Attagene multiplex; actives raise or lower the signal
Procedure, shortened: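 HepG2 cells transiently transfected with multiple cis-element reporter units report endogenous TF activity; 24 h exposure, then reporter mRNA measured by RT-PCR, 6-FAM labelling, HpaI digestion and capillary electrophoresis. Bidirectional fitting versus DMSO.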

Sequence of X-box-binding protein 1 (Homo sapiens) (P17861 whole entry, looked up): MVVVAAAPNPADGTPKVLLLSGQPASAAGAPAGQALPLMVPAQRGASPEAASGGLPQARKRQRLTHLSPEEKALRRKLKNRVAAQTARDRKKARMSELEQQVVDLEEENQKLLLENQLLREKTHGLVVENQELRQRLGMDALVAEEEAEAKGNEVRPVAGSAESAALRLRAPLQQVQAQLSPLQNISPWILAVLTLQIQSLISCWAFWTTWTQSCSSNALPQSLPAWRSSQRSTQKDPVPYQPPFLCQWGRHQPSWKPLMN

Structure (SMILES)	outcome	AC50
CC(C)Oc1ccccc1O	inactive	–
CCC(=O)/C=C/C1C(C)=CCCC1(C)C (configuration not stated)	inactive	–
Cc1ccc(C(C)C)cc1O	inactive	–
CC1CC(OC(=O)c2ccccc2O)CC(C)(C)C1 (configuration not stated)	inactive	–
Clc1nc(C(Cl)(Cl)Cl)c(Cl)c(Cl)c1Cl	inactive	–
CCCCCCCCCCCCCC(=O)O	inactive	–
COC(C(=O)O)c1ccccc1 (configuration not stated)	inactive	–
CC(C=O)Cc1ccc(C(C)C)cc1 (configuration not stated)	inactive	–
O=[N+]([O-])c1cc(C(F)(F)F)ccc1Cl	inactive	–
CN(CCOc1ccc(CC2SC(=O)NC2=O)cc1)c1ccccn1 (configuration not stated)	inactive	–
Sc1nc(S)nc(S)n1	inactive	–
CC(C)(Oc1ccc(CCNC(=O)c2ccc(Cl)cc2)cc1)C(=O)O	inactive	–
CCn1c2ccccc2c2cc(N)ccc21	inactive	–
CC(C)=CCC/C(C)=C/COC=O	inactive	–
COc1c(Cl)c(Cl)c(Cl)c(Cl)c1Cl	inactive	–
OCCCCCO	inactive	–
CCCCCOC(=O)CCC	inactive	–
CC(C)=CCC[C@H](C)CC=O	inactive	–
O=C(Nc1ccccc1)c1cc([N+](=O)[O-])ccc1Cl	–	4.35 µM (active)

Structure (SMILES)	outcome	AC50
O=C(Cl)c1cccc(C(=O)Cl)c1	inactive	–
O=C1NC(=O)c2ccccc21	inactive	–
c1ccc2[nH]ccc2c1	inactive	–
Cc1cc(C2(c3cc(C)c(O)cc3C)OS(=O)(=O)c3ccccc32)c(C)cc1O	inactive	–
CCCC1CCC(=O)O1 (configuration not stated)	inactive	–
COc1cc(C(C)(C)C)c(O)c(C(C)(C)C)c1	inactive	–
OCCN1CCNCC1	inactive	–
C=C[Si](OCC)(OCC)OCC	inactive	–
CCCCCCCCCCCCCOS(=O)(=O)O	inactive	–
C/C=C(\C)C(=O)OCc1ccccc1	inactive	–
C=C[C@@H](C)CCC=C(C)C	inactive	–
S=C(S)NCCNC(=S)S	inactive	–
N#Cc1nc(Cl)c(Cl)c(Cl)c1Cl	–	5.85 µM (active)
[Ca+2]	inactive	–
O=C(O)c1ccc([N+](=O)[O-])cc1	inactive	–
CCCc1c(OCCCOc2ccc(OCC(=O)O)cc2)ccc(C(C)=O)c1O	inactive	–
CC(=O)[O][Al][O]C(C)=O	inactive	–
OCc1cccnc1	inactive	–
O=C1CCc2ccccc2O1	inactive	–

System: not listed separately
Assay: ATG_M_19_TRANS: Attagene TRANS-FACTORIAL HepG2 Assay for M19 Transcription Factor (Internal Marker) (AID 2282974)
Settings: HepG2 Attagene TRANS-FACTORIAL M19 internal marker reporter
Procedure, shortened: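 After transfection of HepG2 with GAL4-UAS-driven reporter constructs, cells are dosed for 24 h. Total RNA is reverse-transcribed, reporter sequences PCR-amplified and labelled, then HpaI-digested and sized by capillary electrophoresis.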

Structure (SMILES)	outcome
CC1CC(OC(=O)c2ccccc2O)CC(C)(C)C1 (configuration not stated)	inactive
Clc1nc(C(Cl)(Cl)Cl)c(Cl)c(Cl)c1Cl	inactive
CN(CCOc1ccc(CC2SC(=O)NC2=O)cc1)c1ccccn1 (configuration not stated)	inactive
CCCCCOC(=O)CCC	inactive
Cc1cc(C2(c3cc(C)c(O)cc3C)OS(=O)(=O)c3ccccc32)c(C)cc1O	inactive
OCc1cccnc1	inactive

System: not listed separately
Assay: ATG_GAL4_TRANS: Attagene TRANS-FACTORIAL HepG2 Assay for GAL4 (Internal Marker) (AID 2282976)
Settings: HepG2 Attagene TRANS GAL4 internal marker reporter
Procedure, shortened: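 HepG2 cells transiently transfected with multiplexed GAL4-UAS reporter constructs were dosed for 24 h. Reporter mRNA was measured by RT-PCR, 6-FAM primer extension, HpaI digestion and capillary electrophoresis, and gain of signal was fitted relative to DMSO.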

Structure (SMILES)	outcome
CC(C)Oc1ccccc1O	inactive
CCC(=O)/C=C/C1C(C)=CCCC1(C)C (configuration not stated)	inactive
Cc1ccc(C(C)C)cc1O	inactive
CCCCCCCCCCCCCC(=O)O	inactive
COC(C(=O)O)c1ccccc1 (configuration not stated)	inactive
CC(C=O)Cc1ccc(C(C)C)cc1 (configuration not stated)	inactive
Sc1nc(S)nc(S)n1	inactive
CC(C)(Oc1ccc(CCNC(=O)c2ccc(Cl)cc2)cc1)C(=O)O	inactive
CC(C)=CCC/C(C)=C/COC=O	inactive
OCCCCCO	inactive
CCCCCOC(=O)CCC	inactive
CC(C)=CCC[C@H](C)CC=O	inactive
O=C(Cl)c1cccc(C(=O)Cl)c1	inactive
O=C1NC(=O)c2ccccc21	inactive
c1ccc2[nH]ccc2c1	inactive
Cc1cc(C2(c3cc(C)c(O)cc3C)OS(=O)(=O)c3ccccc32)c(C)cc1O	inactive
CCCC1CCC(=O)O1 (configuration not stated)	inactive
COc1cc(C(C)(C)C)c(O)c(C(C)(C)C)c1	inactive
OCCN1CCNCC1	inactive
C=C[Si](OCC)(OCC)OCC	inactive
CCCCCCCCCCCCCOS(=O)(=O)O	inactive
C/C=C(\C)C(=O)OCc1ccccc1	inactive
C=C[C@@H](C)CCC=C(C)C	inactive
S=C(S)NCCNC(=S)S	inactive
[Ca+2]	inactive
O=C(O)c1ccc([N+](=O)[O-])cc1	inactive
CCCc1c(OCCCOc2ccc(OCC(=O)O)cc2)ccc(C(C)=O)c1O	inactive
CC(=O)[O][Al][O]C(C)=O	inactive
OCc1cccnc1	inactive
O=C1CCc2ccccc2O1	inactive
